Compound activity: PubChem BioAssay, National Center for Advancing Translational Sciences (NCATS)
CHX counter: Cycloheximide Counterscreen for Small Molecule Inhibitors of Shiga Toxin. cell reporter, cycloheximide protein synthesis inhibition counterscreen. max response, %. hit rate 12% among 300,000; in the data active = max response mostly above about 13%, no sharp cut-off; inactive = mostly below about 14%; also: read at 38.3 µM for the half of the compounds with a filed dose
Pf growth 48h: Primary qHTS for delayed death inhibitors of the malarial parasite plastid, 48 hour incubation; P. falciparum luciferase growth in erythrocytes, 48 h; Potency, µM (series often up to 28.7 µM), actives largely listed as inhibitors; hit rate 5.9% among 310,000
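Growth was read as firefly luciferase luminescence after a 48 h, 37 C, 5% CO2 exposure of compounds to reporter-bearing P. falciparum cultures (0.1% parasitemia, 2% hematocrit final) in Albumax-supplemented RPMI 1640.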
Shiga toxin inh: A qHTS for Small Molecule Inhibitors of Shiga Toxin; Vero cells, Shiga toxin protein synthesis inhibition reporter; inhibition, % at 38.7 µM; hit rate 9.2% among 290,000; in the data active = inhibition mostly above about 28%, no sharp cut-off; inactive = mostly below about 43%
HCMV inh: qHTS Assay for inhibitors of the human cytomegalovirus (HCMV); HFF cells, HCMV-luciferase reporter, 72 h; hits give low values; activity change, negative = inhibition, % at 57.5 µM; hit rate 4.5% among 410,000; in the data active = activity change below about -60%; inconclusive = no clear call, values can overlap the other calls; inactive = above about -39%
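Two-dose cell screen: HFF monolayers treated with compounds and infected with luciferase-expressing HCMV at 1 PFU/cell, 72 h at 37C, then lysed for luciferase measurement.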
Pf growth 96h: Primary qHTS for delayed death inhibitors of the malarial parasite plastid, 96 hour incubation; P. falciparum luciferase reporter growth, 96 h; Potency, µM (titrated, usually from 28.7 µM), usual class: inhibitors; hit rate 6.9% among 320,000
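P. falciparum expressing integrated firefly luciferase grown in erythrocytes (2% hematocrit, 0.05% parasitemia final) with compounds for 96 hours at 37 C, 5% CO2. Growth inhibition read as loss of luminescence after adding luciferase detection reagent.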
Numbers stand for hits; . = inactive; ? = inconclusive; / = no result shown. The list is not random: actives were taken first. Their share in the collection is about 20%. Unless noted, calls follow the shape of the dose curve; as a rule, active = well fitted inhibition curve with a large enough effect; inconclusive = small, poorly fitted or top-dose-only effect, or another doubt; inactive = no such curve, though single readings can be large or run the other way.

SMILES	CHX counter	Pf growth 48h	Shiga toxin inh	HCMV inh	Pf growth 96h
Oc1ccc(N=Nc2ccccc2)o1	30	.	42	.	.
COc1cccc(OC)c1C(=O)Nc1ccc(NC(=O)c2ccco2)cc1	.	.	.	/	?
O=C(CNC(=S)N(Cc1ccccc1Cl)C1CCCC1)NCCCN1CCOCC1	.	10µM	.	.	.
CCS(=O)(=O)N1CCC(C(=O)NCCC(C)C)CC1	/	/	/	.	/
Cc1cc2nnc(SCC(=O)NCc3ccco3)n2c2ccccc12	/	/	/	.	/
N#Cc1c(N(CCO)CCO)nc(N)c2c(N)nc3c(c12)CC(=O)N3CC1CCCO1 (configuration not stated)	.	.	.	.	.
CCOC(=O)C1CCCN(C(=O)c2cn(C)c3ccc(S(=O)(=O)N(C)C)cc3c2=O)C1 (configuration not stated)	.	/	.	.	0.93µM
O=C(Nc1ccc(N2CCN(C(=O)c3ccco3)CC2)cc1)c1ccccc1F	22	?	.	.	?
CC(=O)NC1=NC(=O)/C(=C/c2cc(C)n(-c3ccc(NC(C)=O)cc3)c2C)S1	33	.	.	.	.
Nc1ccccc1C(=O)NNC(=O)C(=O)/C=C(\O)c1ccccc1	33	.	53	/	.
Cc1ccc(C(=O)NC2(C(F)(F)F)N=C(c3ccccc3)N(C3CCCCC3)C2=O)cc1 (configuration not stated)	/	/	/	.	/
CCOc1ccc2nc(/N=C/c3nc(-c4ccc(Br)cc4)oc3O)sc2c1	.	.	.	.	.
Cc1cc(=O)oc2cc(CN3C(=O)C(=O)c4cc(F)ccc43)ccc12	/	/	/	.	/
CCc1ccc(CC(=S)N2CCOCC2)cc1	25.8	.	62.3	.	?
COc1cc(OC)cc(-c2nc(-c3cccs3)no2)c1	44	.	.	.	.
CCCCNc1c(-c2ccc(SC3CCCCC3)cc2)nc2cnccn12	/	/	/	.	/
CN1Cc2cc(C(=O)c3cc(Cl)cc(CSc4ncccn4)c3O)cnc2NC1=O	.	.	.	/	9.3µM
CCOc1ccccc1C(=O)NC1CCNCC1	.	.	/	.	13.1µM
Clc1ccc(-c2cn3cccnc3n2)cc1	18.7	/	.	.	.
Cc1ccc(/C=C/c2ccc(N(C)C)cc2)[n+](C)c1	.	1.17µM	.	-98.3	.
COc1cccc(NC(=O)N(CCCN2CCOCC2)C(C)c2cc3cccc(OC)c3o2)c1 (configuration not stated)	.	?	.	.	?
COc1nc(-c2ccc(C)cc2)ccc1-c1noc(-c2ccccc2Br)n1	/	/	/	.	/
COCCN(C(=O)c1ccc(N2CCCC2=O)cc1)c1c(N)n(Cc2ccccc2)c(=O)[nH]c1=O	/	.	/	.	.
O=C(c1cnn(-c2ccccc2)c1)c1ccc2ccccc2c1O	15	.	.	.	.
Cc1cccc(Nc2nc(N)nc(CCl)n2)c1	61	?	77	-104	9.3µM
SMILES	CHX counter	Pf growth 48h	Shiga toxin inh	HCMV inh	Pf growth 96h
Nc1ccccc1C(=O)OCCOc1ccccc1	34	.	87	.	/
O=C(c1ccco1)N1CCN(Cc2cccc(F)c2)CC1	.	.	.	.	/
CCNC(=O)c1cc2ccccc2o1	.	.	.	.	.
CCC(C)NC(=O)c1cc(-c2ccc3c(c2)OCO3)on1 (configuration not stated)	38	.	57	.	.
COc1cc(OC)c(NC(=O)c2noc3c2CSc2ccccc2-3)cc1Cl	/	/	/	.	/
OC(C#CCN1CCCCC1)(c1ccccc1)c1ccccc1	.	.	.	.	?
Cc1ccc(NC(=O)COC(=O)c2ccn(C)n2)cc1	20.0	.	.	.	.
COc1cc(NC(=O)c2ccc([N+](=O)[O-])o2)ccc1NC(=O)c1cccs1	.	?	.	.	.
COc1ccc(OC)c(S(=O)(=O)Nc2ccc3oc(C)c(C(C)=O)c3c2)c1	.	.	.	.	.
